In the library only some 2.5% were active in any assay of this set; here they are far more common.
ASK1 primary = ASK1 kinase inhibitors, primary screen, biochemical, AlphaScreen; Mitogen-activated protein kinase kinase kinase 5 (Homo sapiens), Q99683; AlphaScreen MKK6 phosphorylation by ASK1, luminescence; inhibition, % at 7.44 µM; hit rate 0.99% among 22,000; AID 1159602, 2016; in the data active = inhibition above about 35%
ULK1 inh = ULK1 kinase inhibitors, primary screen, biochemical, AlphaScreen. AlphaScreen Atg13 phosphorylation by ULK1, luminescence. inhibition, % at 5.96 µM. hit rate 1.9% among 30,000. AID 1259251, 2017; in the data active = inhibition above about 43%
AlphaScreen intf = AlphaScreen signal interference by compounds, dose response, artefact control for ASK1 inhibitor project, biochemical, TruHits beads. shares compounds with ASK1 primary. signal interference counterscreen. IC50, µM. hit rate 20% among 220;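 active = IC50 of 10 µM or lower in the counterscreen; inactive = IC50 above 10 µM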;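 note: loss of AlphaScreen light from TruHits beads alone with no ASK1 enzyme present; potency of signal reduction so a low IC50 flags an assay artifact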
A number is an active result; n = inactive; x = not tested or not shown.

SMILES | ASK1 primary | ULK1 inh | AlphaScreen intf
COc1cc2nc(Nc3ccc(N4CCOCC4)cc3)nc(Nc3ccc(NC(C)=O)cc3)c2cc1OC | n | n | x
COc1cc(Nc2nc(-c3ccc(C(=O)NC4CC4)cc3)nc3c2ncn3C2CCCCC2)cc(OC)c1OC | n | n | x
c1cc(-c2ccc3nonc3c2)nc(Nc2ccc(N3CCOCC3)cc2)n1 | n | n | x
CN(C)c1ccc(O)c2c1C[C@H]1C[C@H]3[C@H](N(C)C)C(=O)C(C(N)=O)=C(O)[C@@]3(O)C(=O)C1=C2O | x | n | x
c1ccc(OCCNc2nc(Nc3ccc(-n4ccnc4)cc3)nc3c2ncn3C2CCCCC2)cc1 | 49 | n | n
CC(C)NC(=O)c1cccc(NC(=O)Nc2ccc(-c3ccnc4[nH]ccc34)cc2)c1 | 38.6 | n | n
c1cc(-n2cnc3c(Nc4ccc5c(c4)OCO5)nc(N4CCN(Cc5ccc6c(c5)OCO6)CC4)nc32)cs1 | 36 | n | n
CCCNc1nc(Nc2ccnn2C)nc2c1ncn2Cc1ccc(C(F)(F)F)cc1 | n | n | x
CNC(=O)c1cc(F)c(F)cc1Nc1cc(Nc2ccc3c(c2)CC(=O)N3)ncc1C(F)(F)F | n | n | x
CC(C)n1cnc2c(Nc3ccc4c(c3)OCO4)nc(Nc3cccc(N(C)C)c3)nc21 | 37 | n | n
CCOc1ccc(S(=O)(=O)n2cc(C)nc2CC)c2ccccc12 | x | n | x
COc1ccc(CCNc2nc(Nc3ccc(N4CCOCC4)cc3)nc3c2ncn3Cc2ccc(C(F)(F)F)cc2)cc1 | 72 | n | 9.5
c1ccc(-n2cnc3c(Nc4ccc(N5CCOCC5)cc4)nc(Nc4cccnc4)nc32)cc1 | 40 | n | n
c1ccc(-c2nc3ncnc(Nc4ccc(N5CCOCC5)cc4)c3[nH]2)cc1 | n | n | x
FC(F)(F)c1ccc(Cn2cnc3c(Nc4ccc5c(c4)OCO5)nc(Nc4ccccc4)nc32)cc1 | 41 | n | n
CCNc1cccc(C(=O)NCc2cccnc2)n1 | n | n | x
COc1ccc(-c2nc(NCc3cccc(C(F)(F)F)c3)c3ncn(Cc4ccc(C(F)(F)F)cc4)c3n2)cc1 | n | n | x
c1cnc2ccc(Nc3cc(Nc4ccc(N5CCOCC5)cc4)ncn3)cc2c1 | n | n | x
O=C(Nc1ccc2[nH]ncc2c1)c1cccc(O[C@H]2CCN(Cc3ccccc3)C2)n1 | n | n | x
c1ccc(CN2CCC(Nc3nc(Nc4ccc(N5CCOCC5)cc4)nc4c3ncn4-c3ccsc3)CC2)cc1 | 43 | n | 9.3
CN(C)c1cccc(Nc2nc(NCCc3ccc(O)cc3)c3ncn(Cc4ccc(C(F)(F)F)cc4)c3n2)c1 | 37 | n | n
COc1cc(N2CCOCC2)ccc1Nc1cc(Nc2ccc(F)cc2OC)c(C(F)(F)F)cn1 | n | n | x
FC(F)(F)c1ccc(Cn2cnc3c(Nc4ccc5c(c4)OCO5)nc(N4CCN(c5ccccn5)CC4)nc32)cc1 | 51 | n | n
CC(C)n1cnc2c(Nc3ccc(Oc4ccccc4)cc3)nc(NCCCN3CCCC3=O)nc21 | n | n | x
NC(=O)c1ccc(-c2nc(NCc3cccc(C(F)(F)F)c3)c3ncn(Cc4ccc(C(F)(F)F)cc4)c3n2)cc1 | 41 | n | n
SMILES | ASK1 primary | ULK1 inh | AlphaScreen intf
NS(=O)(=O)c1ccc(Nc2nccc(-c3ccc(Nc4ccccc4)cc3)n2)cc1 | n | n | x
Cc1noc(C)c1-c1cncc(C(=O)NCc2cccnc2)c1 | n | n | x
NC(=O)c1ccccc1Nc1cc(NC(=O)Cc2ccc3ccccc3c2)ncc1C(F)(F)F | n | n | x
c1cc(-n2cnc3c(Nc4ccc5c(c4)OCO5)nc(Nc4ccc(N5CCOCC5)cc4)nc32)cs1 | 49.7 | n | n
CC(C)n1cnc2c(Nc3ccccc3)nc(N3CCOCC3)nc21 | n | n | x
CC(C)N(CCNc1nc(Cl)nc2c1ncn2Cc1ccc(C(F)(F)F)cc1)C(C)C | n | n | x
COc1cc2nc(N3CCCC3CO)nc(N)c2cc1OC (configuration not stated) | n | n | x
Cc1cccc(Nc2ccc3c(cnn3-c3cccc(C(=O)NCCN4CCNCC4)c3)c2)c1Cl | 43 | n | n
O=C(NC1CC1)c1ccc(-c2nccc(Nc3ccccc3)n2)cc1 | n | n | x
Oc1ccc(CCNc2nc(Nc3ccccc3)nc3c2ncn3-c2ccccc2)cc1 | n | n | x
CCN(CC)c1nc(NCCN2CCOCC2)nc(Nc2ccc(-n3ccnc3)cc2)n1 | n | n | x
COc1ccc(CCNc2cc(Nc3ccccc3)ncn2)cc1 | n | n | x
COc1cccc(CNC(=O)Nc2ccc(-c3ncnc4[nH]ccc34)cc2)c1 | n | n | x
c1ccc(Nc2nc(Nc3ccncc3)nc3c2ncn3C2CCCCC2)cc1 | n | n | x
COc1cc(Nc2nc(-c3ccc(C(N)=O)cc3)ncc2C)cc(OC)c1OC | 61.3 | 54.6 | n
CCc1c[nH]c2ncnc(-c3ccc(NC(=O)Nc4cccc(C(=O)NC(C)C)c4)cc3)c12 | n | n | x
FC(F)(F)c1ccc(Cn2cnc3c(NCc4ccccc4)nc(Nc4ccccc4)nc32)cc1 | 46 | n | n
CCNc1ncc(C)c(NCCOc2ccccc2)n1 | n | n | x

From PubChem BioAssay
